Bioassay records (PubChem BioAssay)
This is a sample that favours compounds with a hit; in the whole collection about 15% have one here.
TDP1 cell noCPT – qHTS for Inhibitors of human tyrosyl-DNA phosphodiesterase 1 (TDP1): qHTS in cells in absence of CPT | DT40 Tdp1-/- hTDP1 cells, no CPT, ATP luminescence, 48 h | Potency, µM (top dose mostly 46.2 µM), hits mostly inhibitors | hit rate 15% among 420,000 | AID 686978, 2013; note: nearly all actives have a fitted effect of over 55% in size
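Growth kinetics read by CellTiter-Glo luminescence after ≥48 hr at 37 °C. Cells: DT40 Tdp1-/- stably carrying human TDP1, 400 per well, compound exposure in the absence of CPT (DMSO vehicle).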
RORgamma inh – ROR gamma (mouse) transcription inhibition; P51450; Potency, µM (titrated, usually from 53.6 µM), usual class: inhibitors; Drosophila S2 Gal4-RORgamma UAS-luciferase reporter, 20 h; hit rate 5.4% among 310,000; note: nearly all actives have a fitted effect of over 60% in size
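ROR gamma transcriptional activity was tracked as Gal4-UAS luciferase output in stably transfected Drosophila Schneider cells, with compound added 1 hr before 700 uM copper sulfate induction and a 20 hr ambient-temperature incubation.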
ELG1 repair inh – ELG1-dependent DNA repair inhibition; HEK293T ELG1-luciferase reporter, luminescence, 16 h; DNA damage induced by 5-fluorouridine; Potency, µM (titrated, usually from 46.1 µM), hits mostly inhibitors; hit rate 2.3% among 330,000; note: nearly all actives have a fitted effect of over 55% in size
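HEK293T cells expressing luciferase-tagged ELG1 (2,000/well) received 5-Fluorouridine plus compound or DMSO for 16 hr at 37 °C. Luciferase was read by ONE-Glo luminescence after 30 min at room temperature.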
ALOX12 inh – inhibitors of human 12S-lipoxygenase ALOX12. P18054. hit rate 1.1% among 580,000. Potency, µM (series often up to 108 µM), actives largely listed as inhibitors. purified 12hLO, xylenol orange hydroperoxide absorbance. AID 1671190
Target sequence (P18054 whole entry, looked up): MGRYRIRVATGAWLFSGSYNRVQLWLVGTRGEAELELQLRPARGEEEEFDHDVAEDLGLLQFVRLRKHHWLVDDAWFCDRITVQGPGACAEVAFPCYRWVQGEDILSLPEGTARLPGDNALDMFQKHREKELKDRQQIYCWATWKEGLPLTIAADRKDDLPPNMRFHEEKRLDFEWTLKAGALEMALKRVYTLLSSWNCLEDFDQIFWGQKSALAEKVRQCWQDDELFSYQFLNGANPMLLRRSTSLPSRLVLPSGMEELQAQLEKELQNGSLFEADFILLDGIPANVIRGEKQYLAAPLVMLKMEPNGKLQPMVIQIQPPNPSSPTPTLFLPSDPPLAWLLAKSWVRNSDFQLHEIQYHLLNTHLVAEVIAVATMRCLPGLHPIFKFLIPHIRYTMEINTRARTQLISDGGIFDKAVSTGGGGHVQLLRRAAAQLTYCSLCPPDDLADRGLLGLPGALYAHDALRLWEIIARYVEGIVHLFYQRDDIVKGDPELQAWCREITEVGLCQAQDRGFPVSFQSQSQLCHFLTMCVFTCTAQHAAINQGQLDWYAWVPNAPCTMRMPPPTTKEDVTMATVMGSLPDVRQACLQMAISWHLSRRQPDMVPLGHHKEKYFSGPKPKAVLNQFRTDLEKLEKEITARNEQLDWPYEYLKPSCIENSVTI
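Hydroperoxide product was detected by ferrous iron/xylenol orange as the 573 to 405 nm absorbance ratio. Arachidonic acid at 40 uM (final) was turned over for 30 min at room temperature by 150 nM human 12hLO, pH 7.0 Hepes buffer, after 15 min compound preincubation.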
VP16 counter – inhibits Gal4-VP16 luciferase reporter, ROR gamma counter-screen; Potency, µM (series often up to 53.6 µM), actives largely listed as inhibitors; hit rate 3.5% among 310,000; Drosophila S2 Gal4-VP16 UAS-luciferase, luminescence, 20 h;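 note: Gal4-VP16 expression switched on by copper sulfate through the metallothionein promoter; nearly all actives have a fitted effect of over 50% in size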
TDP1 cell CPT – DT40-hTDP1 cell growth loss with CPT; chicken DT40 Tdp1-/-;hTDP1 cells + 20 nM CPT, ATP luminescence, 48 h; Potency, µM (doses to about 46.2 µM), hits mostly inhibitors; hit rate 12% among 420,000; note: nearly all actives have a fitted effect of over 55% in size
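Chicken DT40 Tdp1-/- cells complemented with human TDP1, 400 cells/well, exposed to compounds plus 20 nM camptothecin for at least 48 h at 37 C; viability read as ATP content by CellTiter-Glo luminescence.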
Large screens that a line does not name were inactive. Calls come from the whole dose curve; as a rule, active = well fitted curve in the direction sought with a large enough effect; inconclusive = small, poorly fitted or top-dose-only effect, or another doubt; inactive = no such curve, though single readings can be large; an effect the other way counts as inactive or inconclusive.

C(=C\c1ccccc1)/CN1CCN(C(c2nnnn2C2CCCCC2)C2CC2)CC1 (configuration not stated)	TDP1 cell noCPT 16.4µM, TDP1 cell CPT inconclusive (no result: RORgamma inh, ELG1 repair inh, VP16 counter)
COCCN1C(=O)c2[nH]nc(-c3ccccc3O)c2C1c1ccc(OC)cc1 (configuration not stated)	none
CC1C(=O)N(Cc2cn(CCC3OCCCO3)nn2)CCS(=O)(=O)N1Cc1ccc(-c2ccncc2)cc1 (configuration not stated)	TDP1 cell noCPT 9.2µM (no result: RORgamma inh, ELG1 repair inh, VP16 counter)
Cc1cc(C)c(S(=O)(=O)NCCc2csc3nc(-c4ccc(Cl)cc4)nn23)c(C)c1	TDP1 cell noCPT 18µM, ALOX12 inh inconclusive, TDP1 cell CPT inconclusive (no result: RORgamma inh, ELG1 repair inh, VP16 counter)
Cc1ccc(OCCNS(=O)(=O)c2ccc(N3CCCC3=O)cc2)cc1C	TDP1 cell noCPT 6.51µM, ELG1 repair inh inconclusive, VP16 counter 12.6µM, TDP1 cell CPT 6.51µM
CC(C)OCCCN1C(=O)c2[nH]nc(-c3ccccc3O)c2C1c1ccccc1F (configuration not stated)	TDP1 cell noCPT 13µM, TDP1 cell CPT 13µM (no result: RORgamma inh, ELG1 repair inh, VP16 counter)
CC1CCCC(C)N1C(=O)CSc1nnc(COc2cccc3cccnc23)o1 (configuration not stated)	TDP1 cell noCPT inconclusive
Cc1cc(NC(=O)CCC(=O)N(Cc2ccco2)C(C(=O)NC2CCCC2)c2ccccc2F)no1 (configuration not stated)	TDP1 cell noCPT inconclusive
Cc1ccc2cc3c(NC(=O)c4cccnc4)nn(C)c3nc2c1	TDP1 cell noCPT 13µM
CCn1c(CNC(=O)C23CC4CC(CC(C4)C2)C3)nnc1SC	none
CCCCN(CC)CCCNC(=O)CS(=O)(=O)Cc1nc(-c2ccc(C)cc2)oc1C	TDP1 cell noCPT 21µM, TDP1 cell CPT inconclusive (no result: RORgamma inh, ELG1 repair inh, VP16 counter)
CC(=O)CCc1ccc(OCC(O)CNC2CCCc3ccccc32)cc1 (configuration not stated)	TDP1 cell noCPT inconclusive, TDP1 cell CPT inconclusive
COc1ccc2c(c1)CC(C(=O)NCCCN1CCN(c3cccc(Cl)c3)CC1)CO2 (configuration not stated)	TDP1 cell noCPT 18µM, TDP1 cell CPT 18µM (no result: RORgamma inh, ELG1 repair inh, VP16 counter)
CCN(Cc1nc2ccccc2c(=O)[nH]1)C(=O)COc1ccccc1Cc1ccccc1	TDP1 cell noCPT 4.11µM, TDP1 cell CPT 4.61µM (no result: RORgamma inh, VP16 counter)
CC1CCN(C(=O)[C@@H](C)C2CC[C@@]3(C)CC[C@H](NC(=O)c4cnccn4)[C@@H](C)[C@@H]3[C@H]2O)CC1 (some centres not stated)	none (no result: TDP1 cell noCPT, RORgamma inh, ELG1 repair inh, VP16 counter, TDP1 cell CPT)
COCC(=O)N[C@H]1CO[C@H]2[C@@H]1OC[C@@H]2Nc1nccc(-c2ccc(OC)cc2)n1	none (no result: TDP1 cell noCPT, RORgamma inh, ELG1 repair inh, VP16 counter, TDP1 cell CPT)
COc1ccc(NC(=S)Nc2cc(C)[nH]n2)cc1Cl	TDP1 cell noCPT 18.4µM, RORgamma inh inconclusive, ELG1 repair inh inconclusive, ALOX12 inh inconclusive, VP16 counter inconclusive, TDP1 cell CPT inconclusive
CCc1ccc(CN(C)C(=O)CCc2nc3ccccc3n(-c3ccc(OC)cc3)c2=O)cc1	TDP1 cell noCPT 20.6µM, VP16 counter inconclusive, TDP1 cell CPT 16.4µM
O=C(CCCc1c[nH]c2ccccc12)NCC12CC3CC(CC(C3)C1)C2	none (no result: TDP1 cell noCPT, RORgamma inh, ELG1 repair inh, VP16 counter, TDP1 cell CPT)
CCN(CC)C(CNC(=O)Nc1ccc(C(=O)N2CCCCCC2)cc1)c1ccsc1 (configuration not stated)	none (no result: TDP1 cell noCPT, RORgamma inh, ELG1 repair inh, VP16 counter, TDP1 cell CPT)
Cc1cc(Cn2cc3c4c(cccc42)[C@H](CC(C)C)N[C@H](C(=O)NCc2ccco2)C3)no1	none (no result: TDP1 cell noCPT, RORgamma inh, ELG1 repair inh, VP16 counter, TDP1 cell CPT)
CN(C)S(=O)(=O)c1cccc(C(=O)Nc2ccc3c(c2)CCC3)c1	TDP1 cell noCPT 18.4µM, ELG1 repair inh inconclusive, TDP1 cell CPT 16.4µM
CC(C)Oc1cc(N(C)CC2CC(=O)N(C(C)(C)C)C2)nc(N)n1 (configuration not stated)	none (no result: TDP1 cell noCPT, RORgamma inh, ELG1 repair inh, VP16 counter, TDP1 cell CPT)
Cc1cccnc1Nc1nc(-c2ccc(O)c(O)c2)cs1	TDP1 cell noCPT 3.7µM, ELG1 repair inh inconclusive, ALOX12 inh 2.8µM, VP16 counter 7.1µM, TDP1 cell CPT 3.3µM
Cc1c(CCC(=O)NCCCn2ccnc2)c(=O)oc2cc3occ(C(C)(C)C)c3cc12	VP16 counter inconclusive
Cc1ccc(Cc2nc3ccccc3nc2SCC(=O)N2CCN(c3ccc(F)cc3)CC2)cc1	TDP1 cell noCPT inconclusive, TDP1 cell CPT inconclusive (no result: RORgamma inh, ELG1 repair inh, VP16 counter)
COc1ccc(Cl)cc1NC(=O)CN1CCC(NC(=O)C2CC2)CC1	TDP1 cell noCPT inconclusive, ELG1 repair inh 9.2µM, TDP1 cell CPT 23.1µM
O=c1[nH]c2cc3c(cc2cc1CN(Cc1cccnc1)C(=S)NCc1ccco1)OCCO3	TDP1 cell noCPT inconclusive, RORgamma inh inconclusive, ELG1 repair inh 9.2µM, TDP1 cell CPT 15µM
CCCCN(C(=O)CCC(=O)Nc1cc(C)on1)C(C(=O)NC1CCCC1)c1cccc(OC)c1 (configuration not stated)	TDP1 cell noCPT inconclusive, TDP1 cell CPT 8.2µM
O=C(COC(=O)c1ccco1)NCCc1ccc(Cl)cc1	none (no result: RORgamma inh, VP16 counter)
c1csc(CSc2nc3ccccc3s2)c1	RORgamma inh inconclusive, ELG1 repair inh inconclusive
